A selection: hits, their analogues and other compounds. The true share with any hit is near 13%.
HCV inhibitor: inhibitors of hepatitis C virus infection; Huh7.5.1 HCVcc-Cre infection, luciferase reporter, 44 h; AID 651820; 340,000 tested, 3.4% active; Potency, µM (top dose mostly 41.8 µM), for inactives: at the top dose activity change, negative = inhibition, usual class: inhibitors; note: potency is the fitted concentration of half-maximal effect
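HCVcc-Cre virus at an moi near 0.5 was added right after compound to cells cultured 4 h from seeding (1,000 cells/well). Luciferase activity was determined 44 h later, 15 min after substrate addition at RT.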
HCMV inh: human cytomegalovirus inhibition; HFF cells, HCMV-luciferase reporter, 72 h; hits give low values; activity change, negative = inhibition, % at 57.5 µM; 410,000 tested, 4.5% active; AID 1259415; in the data active = activity change below about -60%; inconclusive = no clear call, values can overlap the other calls; inactive = above about -39%
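Cell-based, HFFs, 1000 cells/well, 16 h 37C; cpds in DMSO + HCMV-luc, MOI 1 PFU/cell; 72 h 37C; OneGlo luminescence after 5 min RT; norm. to buffer vs Salinomycin 10uM.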
Pf growth 48h: P. falciparum growth inhibition at 48 hours (one generation); 310,000 tested, 5.9% active; P. falciparum luciferase growth in erythrocytes, 48 h; AID 504832; Potency, µM (doses to about 28.7 µM), for the others: at the top dose activity change, negative = inhibition, usual class: inhibitors; note: potency is the fitted concentration of half-maximal effect
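Luminescence readout; reporter = integrated firefly luciferase in P. falciparum. RBC culture at 2% hematocrit, 0.1% parasitemia final, 37 C/5% CO2; decreased signal taken as growth inhibition.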
Pf growth 96h: P. falciparum growth inhibition at 96 hours; P. falciparum luciferase reporter growth, 96 h; Potency, µM (top dose mostly 28.7 µM), without a hit: top-dose activity change, negative = inhibition, hits mostly inhibitors; 320,000 tested, 6.9% active; AID 504834; note: potency is the fitted concentration of half-maximal effect
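Compounds incubated with erythrocytes infected by luciferase-expressing P. falciparum (2% hematocrit, 0.05% parasitemia final) for 96 hours, 37 C in 5% CO2. Growth inhibition scored as decreased luciferase luminescence.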
* = called active by the depositor; [ ] = another dose, or the depositor's remark. Unless noted, calls come from the whole dose curve; as a rule, active = well fitted inhibition curve with a large enough effect; inconclusive = small, poorly fitted or top-dose-only effect, or another doubt; inactive = no such curve, though single readings can be large or run the other way. % is set by controls: 0 for no effect and ±100 for the full control effect.

What do the screens show for `CC(=O)Nc1ccc(S(=O)(=O)N2CCSC2c2ccc(C)cc2)cc1` (centres undefined)?
HCV inhibitor: -24%; HCMV inh: -34; Pf growth 48h: -2%; Pf growth 96h: 4%

How did O=C(c1ccc(CSc2ccc(Cl)cc2)cc1)N1CCOCC1 do in these assays?
HCV inhibitor: inconclusive; HCMV inh: -30; Pf growth 48h: 28%; Pf growth 96h: 0%

Results for Cc1ccc(-n2nnnc2SCC(=O)NCC2(N3CCOCC3)CCCCC2)cc1 ?
HCV inhibitor: 30%; HCMV inh: -15; Pf growth 48h: inconclusive; Pf growth 96h: inconclusive

How did C#CCOCCOCCOCCNc1nc(N2CCN(C(=O)Cn3cc(CCCN=C(N)N)nn3)CC2)nc(N2CCN(C(=O)[C@H](CCCCN)n3cc(CCCC)nn3)CC2)n1 do in these assays?
HCV inhibitor: 2%; HCMV inh: -18; Pf growth 48h: 12µM*; Pf growth 96h: 12µM*

How did COc1ccc(C(=O)Nc2cccc(C(=O)N3CCCCC3)c2)cc1 do in these assays?
HCMV inh: 24; Pf growth 48h: inconclusive; Pf growth 96h: inconclusive

Results for CCOc1ccc(CC(=O)Nc2nccs2)cc1 ?
HCV inhibitor: 20%; HCMV inh: 19; Pf growth 48h: 3%; Pf growth 96h: 32%

What do the screens show for `CCOC(=O)C1=C(CN2CCN(c3cccc(OC)c3)CC2)NC(=O)NC1c1ccc(OC)cc1` (centres undefined)?
HCMV inh: 6

Results for CN1CCc2nc3sc(C(=O)C45CC6CC(CC(C6)C4)C5)c(N)c3cc2C1 ?
HCV inhibitor: -9%; HCMV inh: -1; Pf growth 48h: 9.3µM*; Pf growth 96h: 2.6µM*

How did CCOC(=O)c1ccc(NC(=O)C(CC)Sc2nc3ncccc3o2)cc1 (centres undefined) do in these assays?
HCMV inh: 26

How did CCOC(=O)Cc1ccc(NC(=O)N2CCC(CN3CCC(C)CC3)CC2)cc1 do in these assays?
HCMV inh: 3

Results for COc1ccc(N(C)C(=O)Nc2ccc3nsnc3c2)cc1 ?
HCV inhibitor: inconclusive; HCMV inh: -32; Pf growth 48h: 11%; Pf growth 96h: -28%

What do the screens show for `CC(=NCC1CCCO1)C1=C(O)CC(C)(C)CC1=O` (centres undefined)?
HCV inhibitor: 3%; HCMV inh: -62*; Pf growth 48h: -4%; Pf growth 96h: 15%

What do the screens show for `CCc1sc(C(=O)NCCc2ccc(S(N)(=O)=O)cc2)cc1Br`?
HCV inhibitor: -11%; HCMV inh: -68*; Pf growth 48h: 3%; Pf growth 96h: inconclusive

What do the screens show for `CN(Cc1ccc(Cl)cc1Cl)C(=O)c1cc(=O)c2ccccc2o1`?
HCV inhibitor: -12%; HCMV inh: -63*; Pf growth 48h: -8%; Pf growth 96h: -14%

Results for Cc1cccc(C)c1NC(=O)CSc1nnc(NC(=O)c2ccccc2C(=O)O)s1 ?
HCV inhibitor: 2%; HCMV inh: -21; Pf growth 48h: 0%; Pf growth 96h: inconclusive

How did Cn1c(Cc2c[nH]c3ccccc23)n[nH]c1=S do in these assays?
HCV inhibitor: 6%; HCMV inh: 69; Pf growth 96h: 42%

Results for COc1ccc(-c2cc3nc(-c4ccccc4)cc(N4CCC(O)CC4)n3n2)cc1 ?
HCV inhibitor: inconclusive; HCMV inh: inconclusive; Pf growth 48h: 10µM*; Pf growth 96h: -15%

What do the screens show for `c1ccc(OCc2noc(CN3CC[C@@H]4CCCC[C@H]4C3)n2)cc1`?
HCV inhibitor: -2%; HCMV inh: 0; Pf growth 48h: 18%; Pf growth 96h: 13µM*

What do the screens show for `N#CC1=C(N)Oc2ccc3ccccc3c2C1c1cccnc1` (centres undefined)?
HCV inhibitor: inconclusive; HCMV inh: 49; Pf growth 48h: -22%; Pf growth 96h: 0%

How did O=C1c2ccc3c4c(ccc(c24)C(=O)N1c1cccc(O)c1)C(=O)N(c1cccc(O)c1)C3=O do in these assays?
HCV inhibitor: 5µM*; HCMV inh: -88*; Pf growth 48h: 1.9µM*; Pf growth 96h: 1µM*

What do the screens show for `O=c1c(-c2ccc(Cl)cc2)coc2c(CN3CCOCC3)c(O)ccc12`?
HCV inhibitor: -13%; HCMV inh: 41; Pf growth 48h: 8.3µM*; Pf growth 96h: 10µM*

How did O=C(Nc1ccc(F)cc1Cl)n1ncc2cc(Cl)ccc21 do in these assays?
HCMV inh: -6

How did Cc1cc(/C=C(/C#N)c2nc3ccccc3[nH]2)c(C)n1-c1cccc([N+](=O)[O-])c1 do in these assays?
HCV inhibitor: inconclusive; HCMV inh: -11; Pf growth 96h: 2.3µM*

How did Cc1cc(NC(=O)COC(=O)c2cc([N+](=O)[O-])ccc2N2CCOCC2)ccc1Br do in these assays?
HCV inhibitor: 7.1µM*; HCMV inh: -37; Pf growth 48h: inconclusive; Pf growth 96h: inconclusive

What do the screens show for `CCn1c(Cc2ccccc2)nnc1SCC(=O)Nc1cc(C)on1`?
HCV inhibitor: -5%; HCMV inh: -27; Pf growth 48h: -14%; Pf growth 96h: 8.3µM*

Results for c1ccc(-c2ccccc2-c2nc(-c3cccnc3)no2)cc1 ?
HCV inhibitor: 11µM*; HCMV inh: -16; Pf growth 48h: inconclusive

Results for Cc1c(C(=O)N2CCCCC2)oc2ccc(S(=O)(=O)N3CC(C)CC(C)C3)cc12 (centres undefined) ?
HCV inhibitor: inconclusive; Pf growth 48h: inconclusive; Pf growth 96h: 12µM*

Results for CCCN(CCC)CCNC(=O)c1cc2c(-c3ccccc3F)nn(C)c2s1 ?
HCV inhibitor: inconclusive; HCMV inh: -24; Pf growth 48h: 3.3µM*; Pf growth 96h: 1%

Results for O=C(CCCC(=O)n1cnc2ccccc21)n1cnc2ccccc21 ?
HCV inhibitor: 6%; HCMV inh: -38; Pf growth 48h: 2%; Pf growth 96h: 3%

Results for Cc1cc(SCC(=O)Nc2ccc(O)cc2)n2nc(C)c(-c3ccccc3)c2n1 ?
HCV inhibitor: inconclusive; HCMV inh: -62*; Pf growth 48h: -4%; Pf growth 96h: 2%

How did CCOc1ccccc1NC(=O)Cn1nc(N2CCN(c3ccccc3)CC2)ccc1=O do in these assays?
HCMV inh: -29

Results for COc1cccc(N2CCN(C(=O)CN3C(=O)NC(C)(c4ccc5ccccc5c4)C3=O)CC2)c1 (centres undefined) ?
HCV inhibitor: 11µM*; HCMV inh: inconclusive; Pf growth 48h: inconclusive; Pf growth 96h: inconclusive

How did CCCN1CNC(=S)N(Cc2ccccc2)C1 do in these assays?
HCV inhibitor: 23%; HCMV inh: -5; Pf growth 48h: -6%; Pf growth 96h: inconclusive

What do the screens show for `O=C(NCc1cccs1)c1ccc(Cn2c(SCc3ccccc3)nc3cccnc32)cc1`?
HCMV inh: -14

Results for CCn1c(SCC(=O)N2CCCC(C)C2)nnc1-c1ccco1 (centres undefined) ?
HCV inhibitor: 7%; HCMV inh: 27; Pf growth 48h: 12%; Pf growth 96h: inconclusive

How did COc1ccc(OC(C)C(=O)N(C)Cc2nc(-c3ccc(C)cc3)no2)cc1 (centres undefined) do in these assays?
HCV inhibitor: 14µM*; HCMV inh: -32; Pf growth 48h: 2%; Pf growth 96h: inconclusive

How did COc1cc(NCc2ccc3nc(N)nc(N)c3c2C)cc(OC)c1OC do in these assays?
Pf growth 48h: 0.006µM*; Pf growth 96h: 0.0048µM*
